# Laboratory results as given in PubChem BioAssay (NCATS).
# “And” between values parts separate entries of the source, which are not always exact repeats. Identical values can stand only once. Results filed as inconclusive are left out. The source made the active and inactive calls. Unless noted, calls come from the whole dose curve.
# Key:
# [1] = biological target: Bile acid receptor (Homo sapiens) (UniProt Q96RI1); experiment: qHTS assay for small molecule agonists of farnesoid X receptor signaling (AID 588527); conditions: HEK293T FXR-UAS-bla, beta-lactamase ratio, 16 h; activation: stronger effect = higher value;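 note: series mostly up to about 77 µM; 0% = vehicle basal and 100% = reference agonist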
# Chain of Bile acid receptor (Homo sapiens) (Q96RI1 whole entry, looked up): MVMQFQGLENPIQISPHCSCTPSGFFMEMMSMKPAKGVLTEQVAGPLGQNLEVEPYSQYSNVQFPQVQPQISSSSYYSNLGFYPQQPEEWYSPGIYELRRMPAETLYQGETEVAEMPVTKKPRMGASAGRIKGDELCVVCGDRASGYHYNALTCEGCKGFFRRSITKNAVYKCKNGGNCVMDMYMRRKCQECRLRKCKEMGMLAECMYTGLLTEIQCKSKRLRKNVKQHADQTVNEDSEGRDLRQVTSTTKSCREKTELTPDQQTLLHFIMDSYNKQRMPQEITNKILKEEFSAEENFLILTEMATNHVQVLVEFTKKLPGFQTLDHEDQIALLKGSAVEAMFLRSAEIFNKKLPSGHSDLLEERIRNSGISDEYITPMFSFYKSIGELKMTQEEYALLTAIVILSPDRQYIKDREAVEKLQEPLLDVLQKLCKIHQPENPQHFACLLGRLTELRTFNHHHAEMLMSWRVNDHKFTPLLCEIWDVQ
# Outline: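 FXR-UAS-bla HEK293T cells (10% dialyzed FBS) preincubated 5-7 h at 37 C, then compounds at up to 92 uM for 16 h at 37 C. CCF4 beta-lactamase read-out after 2 h RT. Normalized to chenodeoxycholic acid (100 uM) and DMSO; Hill fit gave EC50 and efficacy.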
# [2] = biological target: Bile acid receptor (Homo sapiens) (UniProt Q96RI1); experiment: qHTS assay for small molecule antagonists of farnesoid X receptor signaling (AID 588526); note: % is set by controls: 0 for no effect and ±100 for the full control effect
# Outline: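 Antagonist mode: titrated compounds tested against chenodeoxycholic acid stimulation (normalized to 50 uM CDCA and DMSO) in GeneBLAzer HEK293T cells for 16 h. Beta-lactamase read by CCF4 fluorescence; IC50 from Hill fits.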
# [3] = biological target: Glucocorticoid receptor (Homo sapiens) (UniProt P04150); experiment: qHTS assay for small molecule agonists of glucocorticoid receptor signaling (AID 588532; active = well fitted curve in the direction sought with a large enough effect in the signal ratio, with a control signal flat; the % refers to the signal ratio;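 note: 100% = dexamethasone at 0.1 µM and 0% = DMSO only wells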); conditions: HeLa MMTV-bla, beta-lactamase ratio, agonist, 18 h; activation: stronger effect = higher value, percent of dexamethasone control, DMSO zero
# Chain of Glucocorticoid receptor (Homo sapiens) (P04150 whole entry, looked up): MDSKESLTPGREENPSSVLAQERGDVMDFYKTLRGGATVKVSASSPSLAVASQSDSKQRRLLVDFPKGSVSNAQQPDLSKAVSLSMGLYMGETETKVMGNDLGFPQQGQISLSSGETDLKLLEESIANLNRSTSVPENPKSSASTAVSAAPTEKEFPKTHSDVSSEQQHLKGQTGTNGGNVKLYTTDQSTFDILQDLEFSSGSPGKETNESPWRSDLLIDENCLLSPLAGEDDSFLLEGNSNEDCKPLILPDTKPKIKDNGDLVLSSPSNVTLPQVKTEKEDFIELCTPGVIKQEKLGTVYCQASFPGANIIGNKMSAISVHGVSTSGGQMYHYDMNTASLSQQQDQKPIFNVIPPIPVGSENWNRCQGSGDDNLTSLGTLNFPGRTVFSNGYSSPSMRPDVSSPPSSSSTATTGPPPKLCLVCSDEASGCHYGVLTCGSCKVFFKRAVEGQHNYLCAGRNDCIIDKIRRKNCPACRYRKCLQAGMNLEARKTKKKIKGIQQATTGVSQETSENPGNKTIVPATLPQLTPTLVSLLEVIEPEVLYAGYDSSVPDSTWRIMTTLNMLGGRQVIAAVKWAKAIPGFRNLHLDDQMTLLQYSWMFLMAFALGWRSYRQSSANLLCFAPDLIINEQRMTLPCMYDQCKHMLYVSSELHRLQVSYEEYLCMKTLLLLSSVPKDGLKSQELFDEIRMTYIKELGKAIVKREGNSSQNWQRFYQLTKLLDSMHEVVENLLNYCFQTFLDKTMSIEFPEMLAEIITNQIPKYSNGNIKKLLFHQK
# Outline: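 MMTV-bla HeLa beta-lactamase reporter cells in 1% charcoal/dextran FBS medium, compounds up to 92 uM for 18 h at 37 C, CCF4 readout; normalized to 0.1 uM dexamethasone (100%), EC50 and efficacy from Hill fits.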
# [4] = biological target: Peroxisome proliferator-activated receptor delta (Homo sapiens) (UniProt Q03181); experiment: qHTS assay for small molecule agonists of peroxisome proliferator-activated receptor delta signaling (AID 588534);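 note: 0% = DMSO basal wells and 100% = positive control agonist at 10 µM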
# Chain of Peroxisome proliferator-activated receptor delta (Homo sapiens) (Q03181 whole entry, looked up): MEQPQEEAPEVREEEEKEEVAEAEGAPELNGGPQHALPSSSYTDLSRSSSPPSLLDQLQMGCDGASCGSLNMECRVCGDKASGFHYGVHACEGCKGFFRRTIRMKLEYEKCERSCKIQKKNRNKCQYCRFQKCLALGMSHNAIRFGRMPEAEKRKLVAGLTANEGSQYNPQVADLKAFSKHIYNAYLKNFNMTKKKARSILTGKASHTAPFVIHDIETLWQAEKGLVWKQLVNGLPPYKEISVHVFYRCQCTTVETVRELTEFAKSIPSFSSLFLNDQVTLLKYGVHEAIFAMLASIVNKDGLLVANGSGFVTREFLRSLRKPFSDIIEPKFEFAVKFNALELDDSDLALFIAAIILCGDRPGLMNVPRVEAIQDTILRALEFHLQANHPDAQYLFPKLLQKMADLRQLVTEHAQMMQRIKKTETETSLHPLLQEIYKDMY
# Outline: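 Agonist-mode beta-lactamase reporter readout (CCF4 dye, 2 h at RT) after 18 h at 37 °C exposure to a titration; Hill-equation fitting gave EC50 and maximal response.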
# [5] = qHTS assay for small molecule antagonists of peroxisome proliferator-activated receptor delta signaling (AID 588535; active = well fitted inhibition curve with a large enough effect in the signal ratio, with a control signal flat, not every such curve was filed as active; the % refers to the signal ratio;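 for max response: cells co-treated with a PPAR-delta agonist as stimulator during compound exposure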); conditions: HEK293T PPARd-UAS-bla, beta-lactamase FRET ratio, 18 h; 460 nm channel
# Outline: (§1)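 Fluorescence from CCF4-loaded GeneBLAzer PPAR-delta-UAS-bla HEK293T cells (2 hrs RT loading) quantified reporter inhibition after an 18 hr, 37 C compound exposure across a titration.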
# [6] = biological target: Peroxisome proliferator-activated receptor delta (Homo sapiens) (UniProt Q03181); experiment: as above
# Outline: as §1
# [7] = biological target: Peroxisome proliferator-activated receptor gamma (Homo sapiens) (UniProt P37231); experiment: qHTS assay for small molecule antagonists of peroxisome proliferator-activated receptor gamma signaling (AID 588537; active = well fitted inhibition curve with a large enough effect in the signal ratio, with a control signal flat, not every such curve was filed as active; the % refers to the signal ratio;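 note: reporter cells co-stimulated with 50 nM rosiglitazone agonist during compound treatment; % of control where 0% means no effect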)
# Chain of Peroxisome proliferator-activated receptor gamma (Homo sapiens) (P37231 whole entry, looked up): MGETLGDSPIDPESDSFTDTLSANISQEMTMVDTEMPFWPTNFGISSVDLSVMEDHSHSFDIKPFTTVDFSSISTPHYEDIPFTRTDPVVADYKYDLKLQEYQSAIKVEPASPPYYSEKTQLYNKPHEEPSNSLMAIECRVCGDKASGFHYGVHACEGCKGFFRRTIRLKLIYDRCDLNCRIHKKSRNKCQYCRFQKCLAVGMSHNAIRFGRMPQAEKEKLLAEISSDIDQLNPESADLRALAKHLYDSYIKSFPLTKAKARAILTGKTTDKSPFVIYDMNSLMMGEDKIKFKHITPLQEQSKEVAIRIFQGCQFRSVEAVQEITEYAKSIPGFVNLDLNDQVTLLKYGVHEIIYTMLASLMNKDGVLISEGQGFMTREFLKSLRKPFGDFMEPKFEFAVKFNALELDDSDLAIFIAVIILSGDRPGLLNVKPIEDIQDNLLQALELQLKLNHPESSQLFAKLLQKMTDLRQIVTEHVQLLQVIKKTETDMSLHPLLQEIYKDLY
# Outline: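 Fluorescence at 460 and 530 nm (405 nm excitation) reported beta-lactamase cleavage of CCF4 after 2 h room-temperature loading. HEK293 reporter cells in 1% charcoal/dextran-treated FBS had received compound and rosiglitazone for 16 h.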
# [8] = biological target: Thyroid hormone receptor beta (Homo sapiens) (UniProt P10828); experiment: qHTS assay for small molecule agonists of thyroid hormone receptor beta signaling (AID 588545);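 note: 0% = DMSO only and 100% = 10 nM T3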
# Chain of Thyroid hormone receptor beta (Homo sapiens) (P10828 whole entry, looked up): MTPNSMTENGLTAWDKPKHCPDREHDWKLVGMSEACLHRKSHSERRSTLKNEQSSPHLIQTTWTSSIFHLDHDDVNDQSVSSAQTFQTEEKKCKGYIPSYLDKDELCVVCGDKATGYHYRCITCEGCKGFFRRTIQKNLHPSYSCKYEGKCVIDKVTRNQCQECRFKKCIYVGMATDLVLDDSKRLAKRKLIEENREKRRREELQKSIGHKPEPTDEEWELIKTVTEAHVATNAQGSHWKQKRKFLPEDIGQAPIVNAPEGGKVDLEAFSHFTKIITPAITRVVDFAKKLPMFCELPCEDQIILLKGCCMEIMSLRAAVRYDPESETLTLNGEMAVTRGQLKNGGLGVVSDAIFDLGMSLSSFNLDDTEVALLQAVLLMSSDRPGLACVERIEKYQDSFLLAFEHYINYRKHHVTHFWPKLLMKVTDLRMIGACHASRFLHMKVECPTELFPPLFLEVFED
# Outline: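 TR-UAS-bla GripTite HEK 293 cells (2500/well, medium with 2% charcoal/dextran FBS) were treated in agonist mode for 18 h at 37 C, titrated. Beta-lactamase was read by CCF4 ratio after 2 h; normalized to 10 nM T3 (100%) and DMSO, Hill-fitted for EC50 and efficacy.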
# [9] = qHTS assay for small molecule antagonists of retinoid X receptor alpha signaling (AID 588546; active = well fitted inhibition curve with a large enough effect in the signal ratio, with a control signal flat, not every such curve was filed as active; the % refers to the signal ratio;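 note: cells stimulated with 9-cis-retinoic acid as agonist; % is set by controls: 0 for no effect and ±100 for the full control effect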); conditions: HEK293T RXRa-UAS-bla, beta-lactamase ratio, antagonist mode; measured here: W530 green channel, cytotoxicity proxy
# Outline: (§2)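 Beta-lactamase reporter inhibition, read as CCF4 fluorescence ratio (ex 405, em 460/530 nm) after 2 h at RT. HEK293T UAS-bla cells, 2500/well, were stimulated with 9-cis-RA at 500 or 100 nM final alongside test compound for 18 h at 37 C.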
# [10] = biological target: Retinoic acid receptor RXR-alpha (Homo sapiens) (UniProt P19793); experiment: as above; conditions: HEK293T RXRa-UAS-bla, beta-lactamase ratio, antagonist mode
# Chain of Retinoic acid receptor RXR-alpha (Homo sapiens) (P19793 whole entry, looked up): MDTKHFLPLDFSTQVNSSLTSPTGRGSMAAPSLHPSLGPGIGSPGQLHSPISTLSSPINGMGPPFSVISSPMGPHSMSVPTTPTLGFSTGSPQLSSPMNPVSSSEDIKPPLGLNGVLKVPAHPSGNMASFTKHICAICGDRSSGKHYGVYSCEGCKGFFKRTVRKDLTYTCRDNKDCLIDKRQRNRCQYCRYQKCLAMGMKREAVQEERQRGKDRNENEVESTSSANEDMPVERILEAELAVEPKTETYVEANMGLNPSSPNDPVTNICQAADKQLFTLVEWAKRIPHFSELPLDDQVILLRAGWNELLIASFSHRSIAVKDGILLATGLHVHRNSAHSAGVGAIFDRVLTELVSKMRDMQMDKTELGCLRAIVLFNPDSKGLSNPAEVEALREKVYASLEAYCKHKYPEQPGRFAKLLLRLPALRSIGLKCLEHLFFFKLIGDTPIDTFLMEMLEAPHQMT
# Outline: as §2
# [11] = qHTS assay for small molecule activators of the p53 signaling pathway (AID 651743; active = well fitted activation curve with a large enough effect in the signal ratio, not every such curve was filed as active; the % refers to the signal ratio; note: series mostly up to about 92 µM; % of control where 0% means no effect); conditions: HCT-116 p53RE-bla, beta-lactamase FRET ratio, 16 h; activation: stronger effect = higher value
# Outline: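 Following 16 hours of compound exposure at 37 C, HCT-116 cells bearing the p53RE-bla reporter were loaded with LiveBLAzer B/G FRET substrate for 2 hours at room temperature and fluorescence intensity was recorded.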
# [12] = qHTS assay for environmental chemicals that activate the Aryl hydrocarbon Receptor (AhR) signaling pathway (AID 651777; active = well fitted curve in the direction sought with a large enough effect; an effect the other way counts as inactive or inconclusive; note: % of control where 0% means no effect; nearly all actives have a fitted effect of over 15% in size); conditions: 1A2-DRE human hepatoma cells, luciferase, 24 h; activation: stronger effect = higher value
# Outline: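 Stable CYP1A2 promoter/DRE-luciferase human hepatoma line treated 24 hr; One-Glo luminescence, 30 min RT.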
# [13] = biological target: Peroxisome proliferator-activated receptor alpha (Homo sapiens) (UniProt Q07869); experiment: qHTS assay for small molecule agonists of the peroxisome proliferator-activated receptor alpha (PPARalpha) signaling pathway (AID 651778; active = well fitted curve in the direction sought with a large enough effect; an effect the other way counts as inactive or inconclusive; note: % of control where 0% means no effect); conditions: PathHunter PPARalpha complementation, chemiluminescence, 6 h; max response: stronger effect = higher value
# Chain of Peroxisome proliferator-activated receptor alpha (Homo sapiens) (Q07869 whole entry, looked up, the tested form may be a part): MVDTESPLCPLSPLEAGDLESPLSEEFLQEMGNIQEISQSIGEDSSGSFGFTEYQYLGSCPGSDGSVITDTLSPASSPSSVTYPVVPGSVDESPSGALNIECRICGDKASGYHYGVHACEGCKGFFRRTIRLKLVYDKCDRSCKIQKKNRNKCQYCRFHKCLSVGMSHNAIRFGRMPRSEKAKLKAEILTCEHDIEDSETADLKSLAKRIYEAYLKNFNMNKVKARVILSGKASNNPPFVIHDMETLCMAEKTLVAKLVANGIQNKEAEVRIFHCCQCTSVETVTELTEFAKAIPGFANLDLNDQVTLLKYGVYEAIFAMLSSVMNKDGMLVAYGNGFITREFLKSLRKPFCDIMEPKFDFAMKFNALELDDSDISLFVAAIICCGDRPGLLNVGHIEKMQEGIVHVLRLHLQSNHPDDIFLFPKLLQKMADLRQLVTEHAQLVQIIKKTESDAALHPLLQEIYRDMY
# Outline: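 Enzyme-fragment complementation assay in which ligand-bound PPARalpha translocates and forms an active enzyme that generates chemiluminescence. Cells were plated overnight, exposed to compound for 6 hr at 37 C, and then given detection reagent for 60 min at room temperature.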
# [14] = qHTS assay for small molecule agonists of the antioxidant response element (ARE) signaling pathway measured by Nrf2-dependant transcriptional activity (AID 720636; active = well fitted curve in the direction sought with a large enough effect in the repeat runs; an effect the other way counts as inactive or inconclusive;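 note: HepG2 cells with an ARE-driven luciferase reporter; % of control where 0% means no effect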)
# Outline: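 Reporter gene assay, HepG2 ARE-luc: 16 hr compound, 37 C, 5% CO2; read-out luciferase luminescence.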
# [15] = qHTS assay for small molecule agonists of the antioxidant response element (ARE) signaling pathway measured by Nrf2-dependant transcriptional activity - cell viability counter screen (AID 720653; active = well fitted curve in the direction sought with a large enough effect in the repeat runs; an effect the other way counts as inactive or inconclusive; note: % is set by controls: 0 for no effect and ±100 for the full control effect); conditions: ARE-bla HepG2 viability, CellTiter-Glo ATP luminescence, 16 h; max response: stronger effect = lower value
# Outline: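 ARE-bla HepG2 cells treated with compounds for 16 h at 37C; this counter screen measures viability as intracellular ATP by CellTiter-Glo luminescence after 30 min at room temperature.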
# [16] = qHTS assay for cell viability of HEK293 cells (AID 743288; active = well fitted curve in the direction sought with a large enough effect; an effect the other way counts as inactive or inconclusive; note: % is set by controls: 0 for no effect and ±100 for the full control effect; nearly all actives have a fitted effect of over 50% in size); conditions: ATP luminescence (CellTiter-Glo), 18 h; max response: stronger effect = lower value
# Outline: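 ATP luminescence (CellTiter-Glo) reports metabolically competent cell number after parental HEK293 cells, 2,000/well, were treated with DMSO-dissolved compounds for 18 h at 37 C; reagent incubation 30 min, room temperature.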
# [17] = biological target: Nuclear receptor subfamily 1 group I member 2 (Rattus norvegicus) (UniProt Q9R1A7); experiment: qHTS assay for small molecule activators of the rat pregnane X receptor (rPXR) signaling pathway (AID 651751; call rule not given here; note: 0% is about no effect); conditions: rPXR reporter cells, luciferase (One-Glo), 24 h
# Chain of Nuclear receptor subfamily 1 group I member 2 (Rattus norvegicus) (Q9R1A7 whole entry, looked up): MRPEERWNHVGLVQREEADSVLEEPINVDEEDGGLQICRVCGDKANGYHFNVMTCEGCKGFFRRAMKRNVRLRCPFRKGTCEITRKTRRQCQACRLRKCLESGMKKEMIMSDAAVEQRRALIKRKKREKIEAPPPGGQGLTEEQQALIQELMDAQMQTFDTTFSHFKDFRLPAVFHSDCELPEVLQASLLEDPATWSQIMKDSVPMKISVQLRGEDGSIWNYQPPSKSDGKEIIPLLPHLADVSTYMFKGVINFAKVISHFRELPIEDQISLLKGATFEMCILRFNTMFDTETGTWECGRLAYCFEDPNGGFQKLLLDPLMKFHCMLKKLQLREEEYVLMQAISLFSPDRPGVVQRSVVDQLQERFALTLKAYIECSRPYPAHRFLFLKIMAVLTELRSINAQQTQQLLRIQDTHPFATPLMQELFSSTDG
# [18] = qHTS assay for small molecule activators of the human pregnane X receptor (PXR) signaling pathway (AID 720659; call rule not given here; note: 0% is about no effect)
# [19] = biological target: Peroxisome proliferator-activated receptor gamma (Homo sapiens) (UniProt P37231); experiment: qHTS assay for small molecule agonists of peroxisome proliferator-activated receptor gamma signaling (AID 588536; active = well fitted curve in the direction sought with a large enough effect in the signal ratio, with a control signal flat, not every such curve was filed as active; the % refers to the signal ratio;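 note: 0% = DMSO basal wells and 100% = rosiglitazone at 2 µM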)
# Outline: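 Cells were plated and held 6–6.5 h at 37 C, then compounds were added as a titration series. After a further 16 h, CCF4 dye was loaded for 2 h at room temperature and emission at 460/530 nm recorded.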
# [20] = biological target: Vitamin D3 receptor (Homo sapiens) (UniProt P11473); experiment: qHTS assay for small molecule antagonists of vitamin D receptor signaling (AID 588541);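 note: receptor activated by calcitriol during compound treatment; series mostly up to about 77 µM; % is set by controls: 0 for no effect and ±100 for the full control effect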
# Chain of Vitamin D3 receptor (Homo sapiens) (P11473 whole entry, looked up): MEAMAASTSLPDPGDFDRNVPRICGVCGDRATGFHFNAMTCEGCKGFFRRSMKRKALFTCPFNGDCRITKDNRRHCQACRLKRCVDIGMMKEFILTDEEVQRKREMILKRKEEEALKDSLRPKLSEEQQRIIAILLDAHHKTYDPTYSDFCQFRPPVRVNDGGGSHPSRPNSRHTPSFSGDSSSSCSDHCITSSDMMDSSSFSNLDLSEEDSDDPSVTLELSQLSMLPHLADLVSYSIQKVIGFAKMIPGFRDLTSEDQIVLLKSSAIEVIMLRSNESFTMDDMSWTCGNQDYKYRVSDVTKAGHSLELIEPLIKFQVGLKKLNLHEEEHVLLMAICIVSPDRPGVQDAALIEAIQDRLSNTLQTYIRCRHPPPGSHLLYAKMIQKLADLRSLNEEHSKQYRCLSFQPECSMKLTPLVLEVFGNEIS
# Outline: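 VDR-UAS-bla HEK293T cells in 2% charcoal-stripped FBS were stimulated with 1-alpha,25-dihydroxyvitamin D3 (3 nM final) plus compound for 16 h at 37 C. The beta-lactamase CCF4 readout was normalized to 50 nM agonist and DMSO, and Hill fits gave IC50.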
# [21] = biological target: Vitamin D3 receptor (Homo sapiens) (UniProt P11473); experiment: qHTS assay for small molecule agonists of vitamin D receptor signaling (AID 588543);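 note: 0% = DMSO basal and 100% = reference agonist control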
# Outline: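 β-lactamase reporter, VDR-UAS-bla HEK293T, agonist mode. Cells plated 5 h at 37 °C, compound titration 16 h at 37 °C, CCF4 dye 2 h RT, ratio 460/530 nm. Hill fit → EC50, efficacy vs 50 nM 1α,25-(OH)2D3.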
# [22] = qHTS assay for small molecule agonists of retinoid X receptor alpha signaling (AID 588544); conditions: HEK293T RXRa-UAS-bla, beta-lactamase reporter, 18 h; 530 nm emission;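 for activation: 0% = DMSO basal wells and 100% = reference agonist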
# [23] = biological target: Retinoic acid receptor RXR-alpha (Homo sapiens) (UniProt P19793); experiment: as above
# [24] = qHTS assay for small molecule agonists of the antioxidant response element (ARE) signaling pathway (AID 651741; active = well fitted activation curve with a large enough effect in the signal ratio; the % refers to the signal ratio; note: % of control where 0% means no effect)
# Outline: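 Stably integrated ARE-beta-lactamase reporter HepG2 cells; 16 h compound incubation, 37 C; LiveBLAzer FRET substrate 2 h at room temperature; fluorescence intensity.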
# [25] = qHTS assay for cell viability of the p53RE-bla HCT-116 cell line (AID 743292; active = well fitted curve in the direction sought with a large enough effect; an effect the other way counts as inactive or inconclusive; note: % is set by controls: 0 for no effect and ±100 for the full control effect; nearly all actives have a fitted effect of over 55% in size)
# Outline: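 Readout: CellTiter-Glo luminescence after 30 min RT. Treatment: compounds in DMSO, 16 h, 37 C. Cells: CellSensor p53RE-bla HCT-116, 4,000/well, preincubated 5 h.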
structure (smiles),measurement,setting,value
CCCCNS(=O)(=O)c1ccccc1,activation,[1],2.61% (inactive)
CCOP(=O)(OCC)Oc1cc(C)nc(C(C)C)n1,Potency,[2],inactive
same,activation,[1],-3.07% (inactive)
same,activation,[3],20.3% (inactive)
same,outcome,[4],inactive
same,max response,[5],22.9%
same,Potency,[6],inactive
same,Potency,[7],inactive
same,Potency,[8],inactive
same,max response,[9],13.6%
same,max response,[10],18.7% (inactive)
same,activation,[11],-7.84% (inactive)
same,activation,[12],-0.423% (inactive)
same,max response,[13],-1.71% (inactive)
same,Potency,[14],inactive
same,max response,[15],16.1% (inactive)
same,max response,[16],7.77% (inactive)
same,max response,[17],-12.9% (inactive)
same,outcome,[18],inactive
CCCCCCCCCCCCCCCCCCN,activation,[1],1.62% (inactive)
CCCCOC(=O)COc1ccc(Cl)cc1Cl,activation,[1],-5.91% (inactive) and -0.513% (inactive)
Cc1nc2ccc(Cl)cc2[nH]1,activation,[1],-1.36% (inactive)
Cc1ccn2nc(S(=O)(=O)Nc3c(F)cccc3F)nc2n1,Potency,[2],inactive
same,activation,[1],-2.19% (inactive)
same,outcome,[4],inactive
same,max response,[5],35.3%
same,Potency,[19],inactive
same,Potency,[7],inactive
same,Potency,[20],inactive
same,outcome,[21],inactive
same,max response,[22],-22%
same,Potency,[23],inactive
same,max response,[9],2.3%
same,max response,[10],-2.18% (inactive)
same,Potency,[24],inactive
same,activation,[12],-0.461% (inactive)
same,max response,[13],0.276% (inactive)
same,Potency,[14],inactive
same,max response,[15],14.2% (inactive)
same,max response,[16],-3.63% (inactive)
same,Potency,[25],inactive
same,max response,[17],-3.4% (inactive)
same,outcome,[18],inactive
